# HT1080NT lethal: kills 2HG-producing HT-1080-NT fibrosarcoma cells | HT-1080-NT fibrosarcoma viability, CellTiter-Glo ATP luminescence, 48 h | Potency, µM (highest dose often 46.1 µM), without a hit: at the highest dose activity, negative = less viability, hits mostly cytotoxic | actives 1.6% (n = 360,000) | AID 686970;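 also: NT is the 2HG producing partner of a matched IDH1 knockdown line; 0% = DMSO-treated cells and -100% = media-only wells without cells; nearly all actives have a fitted effect of over 55% in size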
#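 Compounds were tested in concentration-response format on HT-1080-NT cells for 48 hours at 37 degrees C. Cell viability came from CellTiter-Glo luminescence; curves were classified by r2, response magnitude and activity.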
# HT1080 IDH1KD tx: toxicity to HT-1080 IDH1 knockdown cells (counter line); Potency, µM (titrated, usually from 46.1 µM), without a hit: at the top dose activity, negative = toxicity, hits mostly cytotoxic; HT-1080 IDH1 knockdown viability, ATP luminescence, 48 h; AID 686971; actives 2% (n = 360,000);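 also: 0% = DMSO wells and -100% = cell-free medium wells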
#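 In this qHTS, HT-1080 cells depleted of IDH1 are exposed for 48 h at 37 °C to compound titrations. Toxicity is scored from CellTiter-Glo luminescence, with DMSO as full viability and medium alone as none.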
# SW480 rereplic: inducers of DNA re-replication in SW480 colon cancer cells; AID 624297; Potency, µM (doses to about 46.1 µM), inactives show at the top dose re-replication activation, actives largely listed as activators; SW480 DNA re-replication, Hoechst DNA content imaging, 48 h; actives 1.8% (n = 340,000); also: % of control where 0% means no effect; nearly all actives have a fitted effect of over 55% in size
#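 Per well, 250 cells were exposed to pinned compound for 48 hr. Nuclear DNA was visualised with Hoechst (40 min, 37 C) and total object intensity recorded by fluorescence scanning.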
# MCF10A rerep: inducers of DNA re-replication in MCF 10A breast cells. MCF 10A DNA re-replication, Hoechst nuclear intensity, 48 h. Potency, µM (highest dose often 46.1 µM), for inactives: top-dose activity, positive = re-replication, most hits filed as activators. actives 2.9% (n = 350,000). AID 624296; also: % of control where 0% means no effect; nearly all actives have a fitted effect of over 50% in size
# KB-V1 cytotox: KB-V1 MDR subline cytotoxicity. Potency, µM (top dose mostly 46.1 µM), usual class: cytotoxic. KB-V1 MDR cells viability, CellTiter-Glo, 72 h. AID 1347076. actives 3.4% (n = 400,000); also: % is scaled to controls: 0 for no effect and ±100 for the full control effect; nearly all actives have a fitted effect of over 60% in size
#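 Drug-selected KB-V1 cells, grown in DMEM lacking phenol red with 10% FBS, receive compound titrations; after three days at 37 degrees C, surviving cell ATP is quantified by CellTiter-Glo luminescence and responses normalized and curve-fitted.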
# KB-3-1 cytotox: kills parental KB-3-1 adenocarcinoma cells; actives 1.4% (n = 400,000); KB-3-1 viability, CellTiter-Glo ATP luminescence, 72 h; Potency, µM (doses to about 46.1 µM), hits mostly cytotoxic; also: % is scaled to controls: 0 for no effect and ±100 for the full control effect; nearly all actives have a fitted effect of over 60% in size
#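 Here the drug-naive KB-3-1 line serves as comparator for MDR sub-line selectivity; cells received compound titrations, 72 h at 37 °C, then CellTiter-Glo readout.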
# Numbers without * were called inactive; i = inactive; u = inconclusive; x = no result shown; [ ] = remark or other dose. This is a sample that favours compounds with a hit; in the whole collection about 7.9% have one here. Calls follow the shape of the dose curve; as a rule, active = well fitted curve in the direction sought with a large enough effect; inconclusive = small, poorly fitted or top-dose-only effect, or another doubt; inactive = no such curve, though single readings can be large; an effect the other way counts as inactive or inconclusive. Potency is read from the fitted curve at half-maximal effect.
SMILES,HT1080NT lethal,HT1080 IDH1KD tx,SW480 rereplic,MCF10A rerep,KB-V1 cytotox,KB-3-1 cytotox
COC(=O)c1[nH]c2cc(OC)c(OC)cc2c1NC(=O)CN1C[C@H]2C[C@@H](C1)c1cccc(=O)n1C2,15.2%,5.9%,-34.1%,4.1%,i,i
CCOc1cc(C(=O)N/N=C/C2CC=CCC2)cc(OCC)c1OCC (stereo not given),-1.1%,-15.7%,23.1µM*,u,i,i
CCOC(=O)c1[nH]c(C)c(/C(O)=C2\C(=O)C(=O)N(CCN3CCOCC3)C2c2cccs2)c1C (stereo not given),u,u,u,u,u,20µM*
Cc1ccc(CNC(=O)c2ccc(-c3nc(CS(=O)(=O)c4ccc(C)cc4)c(C)o3)cc2)cc1,x,x,x,x,i,i
COc1cccc(Sc2ccccc2/C=N/NC(N)=O)c1,u,u,6.51µM*,u,u,2.91µM*
C/C(=N\NC(=O)c1c(Cl)c(C)nn1C)c1ccc(NC(=O)C2CCC2)cc1,1.64µM*,0.82µM*,1.84µM*,u,3.26µM*,1.03µM*
COc1ccc(CCNS(=O)(=O)CC23CCC(CC2=O)C3(C)C)cc1OC (stereo not given),7.6%,5.3%,-4.1%,u,i,i
CCOc1ccccc1CNC(=O)c1ccc(Sc2ccc(Cl)cc2)c(NC(C)=O)c1,-0.2%,2.8%,u,20.2%,18.4µM*,i
COc1cc(C(c2c(C)[nH][nH]c2=O)c2c(C)[nH][nH]c2=O)ccc1OC(=O)c1cccc([N+](=O)[O-])c1,8.7%,7.0%,-10.5%,-4.1%,u,i
O=C(/C=C/c1cccnc1)c1ccc(NC(=O)c2cccc(Br)c2)cc1,-13.1%,-14.6%,2.2%,2.2%,7.94µM*,u
O=C1c2ccccc2C(=O)c2c1ncn2-c1ccccc1,u,-17.6%,16.4µM*,u,20.6µM*,u
CCOC(=O)C1(N(CC)CC)Sc2cc(C)ccc2NC1=O (stereo not given),u,u,u,u,10.3µM*,u
CCc1c(-c2cccc(Br)c2)ncn1Cc1cccc(-c2ccccc2)c1,-92.8%,u,x,x,i,u
Cc1ccsc1C(=O)N1CCCC(CCC(=O)N2CCN(c3ccccn3)CC2)C1 (stereo not given),-7.5%,-4.6%,-18.1%,6.51µM*,u,i
CS(=O)(=O)N1CCc2cc(C(=O)Nc3ccccc3Cl)ccc21,22.6%,21.4%,-12.1%[1.84 µM],7.7%,i,i
O=C(COC(=O)c1ccc([N+](=O)[O-])o1)Nc1cccc(S(=O)(=O)N2CCCCC2)c1,-3.0%,-0.9%,-7.5%,-0.9%,i,i
Cc1ccc(C)c(N2CCN(C3C(=O)Nc4ccccc4-n4nnnc43)CC2)c1 (stereo not given),u,16.4µM*,x,x,11.6µM*,14.6µM*
Cc1cc([N+](=O)[O-])ccc1NC(=O)C(C)N1CCN(c2ccccn2)CC1 (stereo not given),0.8%,0.8%,-1.0%,0.0%,20.6µM*,i
COc1ccc(C(=O)NC(C)CCCC(C)(C)O)cc1OC1CCN(C(C)=O)CC1 (stereo not given),-1.0%,-3.7%,u,-0.9%,i,i
O=[N+]([O-])c1ccc(N/N=C2/CCCCC2c2ccccn2)cc1 (stereo not given),14.3%,0.92µM*,-10.9%,-3.0%,i,u
Cc1ccc(N2C(=O)CC(C)(C)CC2=O)cc1Cl,3.1%,21.8%,-4.7%,u,i,i
Cn1cc(/C=C(\C#N)C(=O)Nc2cccc([N+](=O)[O-])c2)c2ccccc21,14.3%,15.7%,u,9.2µM*,i,u
CCOc1ccc(N(CC(=O)NCC2CCCO2)C(=O)CCC(=O)Nc2ccccn2)cc1 (stereo not given),-2.3%,8.1%,-28.6%,1.5%,i,i

# From PubChem
